PubChem BioAssay (NCI)
About 83,000 compounds went through this panel and 20% of them were active in at least one assay; those are over-represented in the sample as a whole.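 Compound tested at a single concentration for 48 hours in 96-well plates; a percent growth value below 10 was scored as active.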 A number with no mark means an inactive call. Active and inactive are the calls of the source.

System: RXF 393 renal
Test: NCI-60 one-dose screen, 48 h (100 = growth as untreated, 0 = no growth, -100 = all killed)
Conditions: 10 µM unless noted

Structure (SMILES) | growth
CCN1C(=O)N(CC)C2C1NN=c1s/c(=C\c3ccccc3F)c(=O)n12 (stereo not given) | 52%
O=C(CSC(=S)n1cnnc1)NC(=O)c1ccccc1 | 120%
CC(=O)n1nc(C(=O)OC(C)(C)c2ccccc2)c2ccccc21 | 92.2%
Oc1c(I)cc(I)cc1CNCc1ccccn1 | 70.2%
COc1ccc(C(=O)Nc2cccc(-c3cc(=O)c4c(OC)c(OC)c(OC)cc4o3)c2)cc1 | 53.6%
COc1ccccc1NC(=O)N=Nc1c(O)[nH]c2ccccc12 | 100%
O=C(CSc1nnc(-c2cnccn2)n1-c1ccccc1)c1ccc(Cl)cc1 | 114%
COc1ccc(/C=C(\C#N)n2nnc3ccc(Cl)cc32)cc1 | 48.7%
Cc1ccc(C[P+](c2ccccc2)(c2ccccc2)c2ccccc2)cc1 | 16.6%
COc1ccc2[nH]c(C(=O)N3CCN(C(=O)OCc4ccc5c(Cl)cc(Cl)c(O)c5n4)CC3)cc2c1 | -92.9% (active)
COc1ccc(C(=O)/C=C/c2c(C(F)(F)F)nc3ccccn23)cc1OC | 14.8%
Cn1c(=O)c2nc(/C=C/c3ccccc3)c(=O)[nH]c2n(C)c1=S | 118%
Cc1c[n+](Cc2ccc3ccccc3c2)cn1Cc1ccc2ccccc2c1 | 2.91% (active)
O=C1/C(=C/c2ccccc2O)CC/C1=C\c1ccccc1O | 67.5%
N#Cc1ccc2c(c1)C(=O)c1c-2n(CCCN)c(=O)c2cc([N+](=O)[O-])ccc12 | -87.9% (active)
CCCCCCCCCCCCCCCCOCCCOP(=O)(O)C1CCCN(O)C1=O (stereo not given) | 7.41% (active)
CCOC(=O)C#Cc1c(C(=O)OCC)nnn1Cc1ccc([N+](=O)[O-])cc1 | -58.4% (active)
CCN1C(=S)N(c2ccccc2)C2NC(=S)N(/N=C/C=C/c3ccccc3OC)C21 (stereo not given) | 26.3%
CCOc1nc(-c2ccccc2)cc2c(O)c(C(=O)N/N=C/c3ccccc3)[nH]c(=O)c12 | 119%
CCNCCNc1cc(-c2ccc(C(F)(F)F)cc2)c(C#N)c2nc3ccccc3n12 | -93.9% (active)

Structure (SMILES) | growth
NC(N)=NCCCCCNc1noc(Cc2c[nH]c3cc(Br)ccc23)n1 | 78.3%
Cc1c(O)cc(-c2cnc(Nc3ccccc3)s2)c(O)c1C | 99.5%
CCCCCCCCCc1ccc(OCCOCCOCCOCCOCCOCCOCCOCCOCCO)cc1 | 29%
CCOC(=O)C1=C(N)Oc2c(sc3c(F)cccc23)C1c1ccc(O)cc1 (stereo not given) | 46.1%
CCOC(=O)c1cc(C)n(-c2ccc(C(=O)O)cc2)c1C | 80.8%
O=c1[nH]c(-c2ccccc2)nc2sc3cc(O)ccc3c12 | 82.2%
CCc1ccccc1-n1c(-c2ccc(OC)cc2)cc(-c2ccc(OC)cc2)c(C#N)c1=O | 32.2%
COC(=O)C1Cc2ccccc2CN1C(=O)c1ccc2c(c1)Cc1ccccc1-2 (stereo not given) | 51.2% [50 µM]
COc1cccc(/C=C2\COc3ccc(O)c(O)c3C2=O)c1 | -18.7% (active)
CCCCn1c(=O)[nH]c(N)c([C@@H]2c3c([nH]c(=O)n(CCCC)c3=O)Oc3ccc4ccccc4c32)c1=O | 99.6%
COc1cc2c(c(OC)c1OC)CCC(c1cccc(NC(=O)c3ccc(Br)cc3)c1)O2 (stereo not given) | 89%
NC(=O)C(=O)c1ccccc1NC=O | 110%
NC(=O)c1cc(I)ccc1NC(=O)/C=C/c1ccccc1 | 19.3%
O=[N+]([O-])c1ccc(O)cc1Br | 107%
COc1ccc(OC)c(Nc2nnc(-c3ccc(O)c(OC)c3)o2)c1 | 52.7%
C=CCn1c(C)nc2ccc(Nc3nc(Nc4ccc5nc(C)n(CC=C)c5c4)c4ccccc4n3)cc21 | -80.7% (active)
Cn1c(=O)cc2c3c(c(NCCCO)ccc31)C(=O)c1ccccc1-2 | 42.6%
O=S(=O)(c1ccccc1)n1cc2c(c1)-c1nc(Nc3ncccn3)sc1CC2 | 34.6%
O=S(=O)(NCCCNc1nccc(-c2c(-c3ccc(F)c(O)c3)nc3sccn23)n1)c1ccccc1 | 26.4%
C=C(C)[C@@H]1CC[C@]2(C(=O)O)CC[C@]3(C)[C@H](CC[C@@H]4[C@@]5(C)CCC(NC(=O)c6cccc(OC(C)=O)c6OC(C)=O)C(C)(C)[C@@H]5CC[C@]43C)[C@@H]12 (stereo not given in full) | -34.3% (active)

System: SF-268 CNS
Test: as above
Conditions: 10 µM unless noted

Structure (SMILES) | growth
CCN1C(=O)N(CC)C2C1NN=c1s/c(=C\c3ccccc3F)c(=O)n12 (stereo not given) | 44.6%
O=C(CSC(=S)n1cnnc1)NC(=O)c1ccccc1 | 98.6%
CC(=O)n1nc(C(=O)OC(C)(C)c2ccccc2)c2ccccc21 | 99.2%
Oc1c(I)cc(I)cc1CNCc1ccccn1 | 36.8%
COc1ccc(C(=O)Nc2cccc(-c3cc(=O)c4c(OC)c(OC)c(OC)cc4o3)c2)cc1 | 58.4%
COc1ccccc1NC(=O)N=Nc1c(O)[nH]c2ccccc12 | 99.1%
O=C(CSc1nnc(-c2cnccn2)n1-c1ccccc1)c1ccc(Cl)cc1 | 104%
COc1ccc(/C=C(\C#N)n2nnc3ccc(Cl)cc32)cc1 | 76.1%
Cc1ccc(C[P+](c2ccccc2)(c2ccccc2)c2ccccc2)cc1 | 15.5%
COc1ccc2[nH]c(C(=O)N3CCN(C(=O)OCc4ccc5c(Cl)cc(Cl)c(O)c5n4)CC3)cc2c1 | -91.1% (active)
COc1ccc(C(=O)/C=C/c2c(C(F)(F)F)nc3ccccn23)cc1OC | 5.35% (active)
Cn1c(=O)c2nc(/C=C/c3ccccc3)c(=O)[nH]c2n(C)c1=S | 105%
Cc1c[n+](Cc2ccc3ccccc3c2)cn1Cc1ccc2ccccc2c1 | 24.3%
O=C1/C(=C/c2ccccc2O)CC/C1=C\c1ccccc1O | 71.3%
N#Cc1ccc2c(c1)C(=O)c1c-2n(CCCN)c(=O)c2cc([N+](=O)[O-])ccc12 | -92.1% (active)
CCCCCCCCCCCCCCCCOCCCOP(=O)(O)C1CCCN(O)C1=O (stereo not given) | 5.39% (active)
CCOC(=O)C#Cc1c(C(=O)OCC)nnn1Cc1ccc([N+](=O)[O-])cc1 | 87.4%
CCN1C(=S)N(c2ccccc2)C2NC(=S)N(/N=C/C=C/c3ccccc3OC)C21 (stereo not given) | 54.5%
CCOc1nc(-c2ccccc2)cc2c(O)c(C(=O)N/N=C/c3ccccc3)[nH]c(=O)c12 | 106%
CCNCCNc1cc(-c2ccc(C(F)(F)F)cc2)c(C#N)c2nc3ccccc3n12 | -75.3% (active)

Structure (SMILES) | growth
NC(N)=NCCCCCNc1noc(Cc2c[nH]c3cc(Br)ccc23)n1 | 33.3%
Cc1c(O)cc(-c2cnc(Nc3ccccc3)s2)c(O)c1C | 105%
CCCCCCCCCc1ccc(OCCOCCOCCOCCOCCOCCOCCOCCOCCO)cc1 | 28.1%
CCOC(=O)C1=C(N)Oc2c(sc3c(F)cccc23)C1c1ccc(O)cc1 (stereo not given) | 37%
CCOC(=O)c1cc(C)n(-c2ccc(C(=O)O)cc2)c1C | 92.3%
O=c1[nH]c(-c2ccccc2)nc2sc3cc(O)ccc3c12 | 86.2%
CCc1ccccc1-n1c(-c2ccc(OC)cc2)cc(-c2ccc(OC)cc2)c(C#N)c1=O | 51.9%
COC(=O)C1Cc2ccccc2CN1C(=O)c1ccc2c(c1)Cc1ccccc1-2 (stereo not given) | 49.3% [50 µM]
COc1cccc(/C=C2\COc3ccc(O)c(O)c3C2=O)c1 | 5.27% (active)
CCCCn1c(=O)[nH]c(N)c([C@@H]2c3c([nH]c(=O)n(CCCC)c3=O)Oc3ccc4ccccc4c32)c1=O | 8.16% (active)
COc1cc2c(c(OC)c1OC)CCC(c1cccc(NC(=O)c3ccc(Br)cc3)c1)O2 (stereo not given) | 78.6%
NC(=O)C(=O)c1ccccc1NC=O | 97.2%
NC(=O)c1cc(I)ccc1NC(=O)/C=C/c1ccccc1 | 29.9%
O=[N+]([O-])c1ccc(O)cc1Br | 99.6%
COc1ccc(OC)c(Nc2nnc(-c3ccc(O)c(OC)c3)o2)c1 | 68.8%
C=CCn1c(C)nc2ccc(Nc3nc(Nc4ccc5nc(C)n(CC=C)c5c4)c4ccccc4n3)cc21 | -32.4% (active)
Cn1c(=O)cc2c3c(c(NCCCO)ccc31)C(=O)c1ccccc1-2 | 42.3%
O=S(=O)(c1ccccc1)n1cc2c(c1)-c1nc(Nc3ncccn3)sc1CC2 | 66.3%
O=S(=O)(NCCCNc1nccc(-c2c(-c3ccc(F)c(O)c3)nc3sccn23)n1)c1ccccc1 | 74.4%
C=C(C)[C@@H]1CC[C@]2(C(=O)O)CC[C@]3(C)[C@H](CC[C@@H]4[C@@]5(C)CCC(NC(=O)c6cccc(OC(C)=O)c6OC(C)=O)C(C)(C)[C@@H]5CC[C@]43C)[C@@H]12 (stereo not given in full) | 14.9%
